Source: PubChem BioAssay (Tox21)
Results filed as inconclusive are left out. The source made the active and inactive calls. Unless noted, calls come from the whole dose curve; as a rule, active = well fitted curve in the direction sought with a large enough effect in the repeat runs; inconclusive = weak or mixed curves; inactive = no such curve, though single readings can be large; an effect the other way counts as inactive or inconclusive.

Key:
[1] = qHTS assay to identify small molecule antagonists of the thyroid receptor (TR) signaling pathway (AID 743065); note: series mostly up to about 70 µM; nearly all actives have a fitted effect of over 55% in size
Procedure, shortened: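 GH3.TRE-Luc rat pituitary cells (two TREs driving luciferase) were dosed with compound, then stimulated with 1 nM T3 (final) for 23.5 h at 37 C. ONE-Glo luminescence was the read-out, with CellTiter-Fluor fluorescence as the cytotoxicity counter-screen.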

[2] = test system: thyroid hormone receptor (rat, GH3 cells); assay: qHTS assay to identify small molecule agonists of the thyroid receptor (TR) signaling pathway (AID 743066; calls by dose curve)
[3] = biological target: Estrogen receptor (Homo sapiens) (UniProt P03372); assay: qHTS assay to identify small molecule antagonists of the estrogen receptor alpha (ER-alpha) signaling pathway (AID 743069; active = well fitted curve in the direction sought with a large enough effect in the signal ratio in the repeat runs, not every such curve was filed as active; the % refers to the signal ratio)
Chain of Estrogen receptor (Homo sapiens) (P03372 whole entry, looked up): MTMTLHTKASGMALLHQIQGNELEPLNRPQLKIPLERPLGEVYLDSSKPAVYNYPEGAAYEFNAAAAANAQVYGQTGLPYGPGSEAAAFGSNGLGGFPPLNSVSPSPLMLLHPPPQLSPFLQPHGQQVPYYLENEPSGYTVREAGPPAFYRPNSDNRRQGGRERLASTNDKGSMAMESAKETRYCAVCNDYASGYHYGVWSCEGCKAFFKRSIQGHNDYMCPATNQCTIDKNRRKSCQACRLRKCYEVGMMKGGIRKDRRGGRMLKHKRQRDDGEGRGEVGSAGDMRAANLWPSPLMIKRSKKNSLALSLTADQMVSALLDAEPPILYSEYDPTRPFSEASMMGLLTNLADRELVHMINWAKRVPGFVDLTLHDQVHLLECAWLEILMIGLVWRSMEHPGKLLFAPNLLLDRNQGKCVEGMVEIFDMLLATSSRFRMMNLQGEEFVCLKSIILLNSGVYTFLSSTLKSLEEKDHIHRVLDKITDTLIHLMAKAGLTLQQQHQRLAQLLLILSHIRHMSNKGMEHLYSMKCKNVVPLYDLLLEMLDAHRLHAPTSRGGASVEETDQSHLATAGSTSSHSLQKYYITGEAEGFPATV
Procedure, shortened: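 HEK293 ER-alpha-UAS-bla GripTite cells, held overnight in 2% charcoal-stripped FBS, 5,000 cells/well, preincubated 4 h, then compound plus 17beta-estradiol for 18 h at 37C. Beta-lactamase read by LiveBLAzer B/G FRET substrate, 2 h at room temperature.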

[4] = qHTS assay to identify small molecule antagonists of the estrogen receptor alpha (ER-alpha) signaling pathway - cell viability counter screen (AID 743074; calls by dose curve;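 note: HEK293 cells carrying ER-alpha-UAS-bla reporter stimulated with 17beta-estradiol; nearly all actives have a fitted effect of over 45% in size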)
[5] = biological target: Estrogen receptor (Homo sapiens) (UniProt P03372); assay: qHTS assay to identify small molecule agonists of the estrogen receptor alpha (ER-alpha) signaling pathway (AID 743075; calls by dose curve)
[6] = biological target: Estrogen receptor (Homo sapiens) (UniProt P03372); assay: qHTS assay to identify small molecule agonists of the estrogen receptor alpha (ER-alpha) signaling pathway using the BG1 cell line (AID 743079); note: nearly all actives have a fitted effect of over 20% in size
[7] = qHTS assay to identify small molecule antagonists of the estrogen receptor alpha (ER-alpha) signaling pathway using the BG1 cell line (AID 743080; calls by dose curve;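 note: BG1 cells stimulated with 17beta-estradiol alongside compound; series mostly up to about 70 µM; nearly all actives have a fitted effect of over 25% in size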)
Procedure, shortened: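 Luminescence from a 4×ERE-luciferase reporter in BG1-Luc-4E2 cells served as read-out. Cells, pre-cultured 5 days in stripped-serum phenol-red-free medium, were exposed to compound with 17beta-estradiol co-stimulation for 21.5 h at 37 C.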

[8] = qHTS assay to identify small molecule antagonists of the estrogen receptor alpha (ER-alpha) signaling pathway using the BG1 cell line - cell viability counter screen (AID 743081);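 note: compound given together with 17beta-estradiol as the ER stimulus; series mostly up to about 70 µM; nearly all actives have a fitted effect of over 45% in size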
[9] = biological target: Aromatase (Homo sapiens) (UniProt P11511); assay: qHTS assay to identify aromatase inhibitors (AID 743083); note: series mostly up to about 70 µM; nearly all actives have a fitted effect of over 55% in size
Chain of Aromatase (Homo sapiens) (P11511 whole entry, looked up): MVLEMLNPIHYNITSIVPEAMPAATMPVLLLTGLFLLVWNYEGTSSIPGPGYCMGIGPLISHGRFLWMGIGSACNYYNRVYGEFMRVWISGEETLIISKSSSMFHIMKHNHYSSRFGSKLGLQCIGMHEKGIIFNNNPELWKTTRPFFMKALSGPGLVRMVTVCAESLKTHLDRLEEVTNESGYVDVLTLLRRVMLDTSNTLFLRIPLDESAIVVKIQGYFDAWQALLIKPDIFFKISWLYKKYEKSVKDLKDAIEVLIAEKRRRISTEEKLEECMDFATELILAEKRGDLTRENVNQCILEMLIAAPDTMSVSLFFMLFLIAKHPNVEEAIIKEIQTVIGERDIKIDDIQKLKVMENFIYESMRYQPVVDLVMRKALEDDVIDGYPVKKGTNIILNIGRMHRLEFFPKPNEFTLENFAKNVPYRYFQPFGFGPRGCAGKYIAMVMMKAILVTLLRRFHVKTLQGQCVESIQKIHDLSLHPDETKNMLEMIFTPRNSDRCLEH

[10] = qHTS assay to identify aromatase inhibitors - cell viability counter screen (AID 743084);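 note: cells stimulated with testosterone during compound exposure; nearly all actives have a fitted effect of over 55% in size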
[11] = biological target: Aryl hydrocarbon receptor (Homo sapiens) (UniProt P35869); assay: qHTS assay to identify small molecule that activate the aryl hydrocarbon receptor (AhR) signaling pathway (AID 743085);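 note: HG2L7.5c1 human HepG2 liver cells with stably integrated DRE-driven firefly reporter; series mostly up to about 70 µM; nearly all actives have a fitted effect of over 15% in size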
Chain of Aryl hydrocarbon receptor (Homo sapiens) (P35869 whole entry, looked up): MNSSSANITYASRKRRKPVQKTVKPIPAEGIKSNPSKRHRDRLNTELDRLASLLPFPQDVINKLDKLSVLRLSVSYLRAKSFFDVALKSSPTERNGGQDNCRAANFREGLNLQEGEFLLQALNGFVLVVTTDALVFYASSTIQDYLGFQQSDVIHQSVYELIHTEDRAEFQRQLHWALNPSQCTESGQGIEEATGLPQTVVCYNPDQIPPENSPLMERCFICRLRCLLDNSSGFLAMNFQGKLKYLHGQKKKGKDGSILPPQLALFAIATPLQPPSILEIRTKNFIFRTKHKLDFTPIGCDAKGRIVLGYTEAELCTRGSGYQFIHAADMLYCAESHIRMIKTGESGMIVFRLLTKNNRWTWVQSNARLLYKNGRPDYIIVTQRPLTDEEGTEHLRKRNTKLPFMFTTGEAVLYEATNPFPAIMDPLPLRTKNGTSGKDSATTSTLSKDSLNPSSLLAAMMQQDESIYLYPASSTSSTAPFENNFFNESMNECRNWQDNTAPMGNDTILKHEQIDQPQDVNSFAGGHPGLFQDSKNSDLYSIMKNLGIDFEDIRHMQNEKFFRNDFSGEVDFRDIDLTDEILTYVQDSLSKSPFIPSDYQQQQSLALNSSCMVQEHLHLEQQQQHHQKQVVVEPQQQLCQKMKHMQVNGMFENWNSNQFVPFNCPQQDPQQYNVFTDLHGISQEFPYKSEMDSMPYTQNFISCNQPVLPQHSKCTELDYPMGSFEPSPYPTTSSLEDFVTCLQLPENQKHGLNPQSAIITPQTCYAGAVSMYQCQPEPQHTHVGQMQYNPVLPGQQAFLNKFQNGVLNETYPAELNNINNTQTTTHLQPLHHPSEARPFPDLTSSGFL
Procedure, shortened: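 Stably transfected human liver carcinoma cells (HG2L7.5c1; 20 DRE-firefly luciferase) were incubated 5 h, dosed, and kept 24 h at 37C. Agonism was scored from increased luciferase luminescence.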

[12] = biological target: Peroxisome proliferator-activated receptor gamma (Homo sapiens) (UniProt P37231); assay: qHTS assay to identify small molecule agonists of the peroxisome proliferator-activated receptor gamma (PPARg) signaling pathway (AID 743094; active = well fitted activation curve with a large enough effect in the signal ratio in the repeat runs, not every such curve was filed as active; the % refers to the signal ratio)
Chain of Peroxisome proliferator-activated receptor gamma (Homo sapiens) (P37231 whole entry, looked up): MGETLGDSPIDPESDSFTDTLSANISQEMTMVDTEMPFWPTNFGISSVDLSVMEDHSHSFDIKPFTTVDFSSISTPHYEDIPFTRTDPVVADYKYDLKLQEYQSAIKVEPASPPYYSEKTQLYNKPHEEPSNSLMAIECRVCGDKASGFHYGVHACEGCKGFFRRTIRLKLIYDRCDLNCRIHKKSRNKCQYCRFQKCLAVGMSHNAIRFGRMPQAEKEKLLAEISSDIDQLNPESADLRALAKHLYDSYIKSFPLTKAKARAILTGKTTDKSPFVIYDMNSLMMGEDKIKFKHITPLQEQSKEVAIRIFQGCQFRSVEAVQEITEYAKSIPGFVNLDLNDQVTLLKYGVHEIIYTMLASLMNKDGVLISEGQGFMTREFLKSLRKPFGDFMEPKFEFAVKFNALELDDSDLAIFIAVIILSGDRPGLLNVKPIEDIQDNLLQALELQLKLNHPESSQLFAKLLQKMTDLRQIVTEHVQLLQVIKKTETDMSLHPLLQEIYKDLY
Procedure, shortened: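 Compounds dissolved in DMSO were added to PPARg UAS-bla HEK293H cells for 17 h at 37C, and reporter expression was quantified by fluorescence intensity after 1 h with LiveBLAzer B/G FRET substrate.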

[13] = qHTS assay to identify small molecule antagonists of the peroxisome proliferator-activated receptor gamma (PPARg) signaling pathway - cell viability counter screen (AID 743194); note: nearly all actives have a fitted effect of over 55% in size
Procedure, shortened: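 Cytotoxicity counter screen in PPARg-bla HEK293H cells, same wells as reporter assay. Compounds plus 50 nM rosiglitazone (final) for 17 h at 37 C, then viability read by CellTiter-Glo luminescence.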

[14] = qHTS assay for small molecule agonists of the antioxidant response element (ARE) signaling pathway (AID 743202; active = well fitted activation curve with a large enough effect in the signal ratio in the repeat runs, not every such curve was filed as active; the % refers to the signal ratio)
Procedure, shortened: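 ARE-bla HepG2 cells (beta-lactamase reporter under the antioxidant response element), plated 5 hours, then exposed to compounds 16 hours at 37 C. LiveBLAzer B/G FRET substrate added for 2 hours at room temperature; fluorescence intensity read.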

[15] = qHTS assay for small molecule agonists of the antioxidant response element (ARE) signaling pathway - cell viability counter screen (AID 743203; calls by dose curve; note: nearly all actives have a fitted effect of over 55% in size)
Procedure, shortened: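 Following 16 hrs of compound treatment at 37C, HepG2 cells with an ARE-controlled beta-lactamase gene were lysed with CellTiter-Glo. Luminescence was read after 30 min at room temperature.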

[16] = qHTS assay for small molecule activators of the heat shock response signaling pathway (AID 743210; active = well fitted activation curve with a large enough effect in the signal ratio in the repeat runs, with a control signal flat, not every such curve was filed as active; the % refers to the signal ratio; note: series mostly up to about 63 µM)
Procedure, shortened: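 HSE-bla HeLa cells (beta-lactamase reporter under heat shock response elements), plated overnight, then exposed to compounds 5 h at 37 C; LiveBLAzer B/G FRET substrate added, 2.5 h at room temperature, fluorescence intensity read.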

[17] = qHTS assay to identify small molecule that activate the aryl hydrocarbon receptor (AhR) signaling pathway - cell viability counter screen (AID 743086);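 note: HepG2 liver cells carrying the AhR DRE luciferase reporter; series mostly up to about 70 µM; nearly all actives have a fitted effect of over 45% in size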
Procedure, shortened: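 HepG2-AhR-luc (HG2L7.5c1) cells, 4000/well, treated 24 h at 37 C with compound; viability measured as CellTiter-Fluor fluorescence after 30 min in the same wells as the luciferase read.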

[18] = qHTS assay for small molecule activators of the heat shock response signaling pathway - cell viability counter screen (AID 743209); note: nearly all actives have a fitted effect of over 50% in size
Procedure, shortened: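 Readout: CellTiter-Glo luminescence, 30 min at room temperature. System: HSE-bla HeLa cells, 1500/well, plated overnight. Treatment: compounds in DMSO, 5 h at 37 C.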

[19] = qHTS assay to identify small molecule agonists of the peroxisome proliferator-activated receptor delta (PPARd) signaling pathway - cell viability counter screen (AID 743211); note: nearly all actives have a fitted effect of over 55% in size
Procedure, shortened: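 In the same wells used for beta-lactamase reporter measurement, cytotoxicity is scored by CellTiter-Glo. HEK293H PPARd-bla cells receive compound for 17 h at 37C following a 5 h settling period.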

[20] = biological target: Peroxisome proliferator-activated receptor gamma (Homo sapiens) (UniProt P37231); assay: qHTS assay to identify small molecule antagonists of the peroxisome proliferator-activated receptor gamma (PPARg) signaling pathway (AID 743191; calls by dose curve; note: series mostly up to about 63 µM; nearly all actives have a fitted effect of over 30% in size)
Procedure, shortened: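 GeneBLAzer PPARg UAS-bla HEK293H cells, 5 h post-plating, exposed to compounds 17 h at 37C. LiveBLAzer B/G FRET substrate added for 1 h at room temperature; beta-lactamase reporter read by fluorescence intensity.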

Measured: Potency

CCN(CC)CC
inactive: [1] | [2] | [3] | [4] | [5] | [6] | [7] | [8] | [9] | [10] | [11] | [12] | [13] | [14] | [15] | [16]

C[n+]1ccccc1/C=N/O
inactive: [1] | [2] | [3] | [4] | [5] | [6] | [7] | [8] | [9] | [10] | [17] | [12] | [13] | [14] | [15] | [18] | [16] | [19]

Cc1ccc(S(=O)(=O)NC(=O)NN2CC3CCCC3C2)cc1 (centres undefined)
inactive: [1] | [2] | [3] | [4] | [5] | [6] | [7] | [8] | [9] | [10] | [11] | [17] | [12] | [14] | [15] | [18] | [16] | [19]

CCCC(=O)OC
inactive: [1] | [2] | [3] | [4] | [5] | [6] | [7] | [8] | [9] | [10] | [12] | [13] | [14] | [16] | [19]

C=CCCCCCCCCOC(C)=O
inactive: [1] | [2] | [3] | [4] | [5] | [6] | [7] | [8] | [9] | [10] | [11] | [12] | [13] | [14] | [15] | [18] | [16] | [19]

CC(=O)SCC(CC(=O)c1ccc(C)cc1)C(=O)O (centres undefined)
inactive: [1] | [2] | [3] | [4] | [5] | [6] | [7] | [8] | [9] | [10] | [11] | [12] | [13] | [14] | [15] | [18] | [16] | [19]

O=C1c2ccccc2C(=O)N1CO
inactive: [1] | [2] | [3] | [4] | [5] | [6] | [7] | [8] | [9] | [10] | [11] | [12] | [13] | [14] | [15] | [18] | [16] | [19]

N=C(N)S(=O)O
inactive: [1] | [2] | [3] | [4] | [5] | [6] | [7] | [8] | [9] | [10] | [11] | [12] | [20] | [13] | [14] | [15] | [18] | [16]
